Experiments:
Experiment in all cases: PBM binding z-score (relative to random genomic background probes); higher = stronger binding; sequences stand for … in GC…GCGATTGACAGCGTAGAATGAAGG
[1] = system: RARb homodimer (NR concentration 270 nM)
How it was run: (§1)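 The probes on custom Agilent 4×180K protein-binding microarrays were double-stranded, with 34-nt variable regions bearing direct-repeat seeds, single-nucleotide variants, half-site ablations and random human genomic background sequences. Incubation lasted 1 h with ligand-free nuclear receptor dimers in PBS pH 7.4, 2% milk, 0.02% Triton X-100, 1 mM DTT, 0.2 mg/mL BSA and 0.4 mg/ml salmon testes DNA. Antibodies against each partner (one per run) detected bound dimers, and fluorescence scans were regression-normalized. Binding z-scores take the random background probes as reference.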

[2] = system: RARg:RXRa (NR concentration 270 nM, RXRa partner concentration 90 nM)
How it was run: as §1

[3] = system: RARg homodimer (NR concentration 270 nM)
How it was run: as §1

[4] = system: RXRa DBDmut IVT, anti-RXR (DBD mutation: RXRa K156A/R161A, NR concentration 90 nM)
How it was run: as §1

[5] = system: RXRa homodimer (NR concentration 180 nM)
How it was run: as §1

[6] = system: THRa:RXRa (NR concentration 90 nM, RXRa partner concentration 90 nM)
How it was run: as §1

[7] = system: THRa homodimer (NR concentration 90 nM)
How it was run: as §1

[8] = system: VDR homodimer (NR concentration 270 nM)
How it was run: as §1

Sequence | PBM binding z-score [1] | PBM binding z-score [2] | PBM binding z-score [3] | PBM binding z-score [4] | PBM binding z-score [5] | PBM binding z-score [6] | PBM binding z-score [7] | PBM binding z-score [8]
AGAATGAGGATAAGATCAGGGAAACAGAATACAT | -0.0231 | 0.224 | 0.322 | -0.458 | 0.578 | 1.42 | 0.69 | -0.103
TGTCGGAGGACACGAAGGTCAGAGCTTTCCAGAG | 3.4 | 3.38 | 4.14 | -0.488 | 1.8 | 2.92 | 0.651 | 0.981
CCTGCAAGGTCATGGTCAGCTAATCTACAGTATG | 4.17 | 6.01 | 6.24 | 3.84 | 6.36 | 4.04 | 2.86 | 2.64
CCGACTGGGGCATAAGGTTACCAGAAGCCAGCCC | 1.99 | 1.86 | 1.08 | -0.501 | 1.26 | 2.28 | 1.23 | -0.301
GGAACGAGGACAAAGTTGATAGCATCTGTCGACG | 0.33 | 0.769 | 1.2 | 1.23 | 0.361 | 2.36 | 0.861 | 0.141
TCTATTAGTTGATTAGGGCAACCCAAACAGCGGA | 0.891 | 0.877 | 0.646 | 1.04 | 0.612 | 0.77 | 0.499 | 0.49
ACTTACGGGTCAACGAGGTTATAGCTCGCGTATA | 3.51 | 5.67 | 5 | 2.85 | 5.91 | 4.18 | 1.02 | 3.7
TCTGCTAGTTCAACGATGGTCAGCTAATCTGCTA | 0.82 | 0.768 | 1.03 | 1.32 | 0.188 | 0.928 | -1.34 | 0.129
GCTAGTTCGTCAGTAAAAGGTCACACACCGGTCG | 5 | 5.12 | 4.64 | 2.51 | 5.36 | 3.72 | 1.98 | 2.88
ACTTACGGGTCAAAGAGGTTATAGCACGCGTATA | 3.42 | 5.32 | 4.72 | 2.54 | 6.31 | 3.45 | 0.218 | 3.59
TTACCACGGTGAAAGGTCGTTGATGCACGCCTTG | 1.77 | 2.34 | 1.01 | 0.51 | 3.04 | 1.69 | 0.129 | 1.53
GGAACGAGGGCAAAGTTGATAGCGTCTGTCGACG | 1.32 | 2.22 | 1.75 | 2.69 | 2.17 | 1.38 | -0.194 | 1.43
CGTCATAGTTCAACTAAGGTAACGTAAAGCACGC | 2.62 | 3.44 | 3.83 | 2.38 | 2.7 | 5.14 | 1.9 | 1.51
GCGACTGGGGCAAAGCAGGTTACCATTAGGTTGG | 0.874 | 0.369 | 0.722 | -0.196 | 0.428 | 2.77 | -0.429 | -0.578
AATATAGGGTCACTAGGCCAGAGTAGGTACGAAT | 3.3 | 5.24 | 4.94 | 2.94 | 5.71 | 3.61 | 1.67 | 2.21
TCATATAGGTAAAGGTAAAAGTCGAACGATATGA | 0.156 | 0.701 | 0.679 | 0.705 | 1.11 | 0.531 | -0.456 | -0.0631
ATCTCTAGGTAAAACTCAGTTCAGTGAAGAACGC | 0.751 | 0.623 | 0.586 | 0.726 | 0.153 | 1.18 | 0.901 | 2.13
ATCTCTAGGTAAAAGGTCAGTGAATCCCGAGGAT | 4.43 | 4.54 | 4.74 | 0.227 | 4.83 | 3.34 | 0.855 | 0.867
CCTACTGGGCCAAAAAGGACATTGATGCCGATAA | 0.641 | 0.266 | 0.586 | -0.359 | -0.202 | 0.101 | -0.447 | 0.158
CAAACTAGGTCACCGGCAGGTCAAAGTCCGCATG | 5.08 | 7.9 | 7.05 | 2.05 | 6.42 | 4.37 | 3.02 | 2.72
ATCGAAAGGTGGAGGTGAGTATAGAGAAAGGGAA | 1.16 | 0.536 | 0.711 | -0.665 | 0.164 | 0.67 | 0.48 | 0.297
AATACAGGGTCACTAGGCAAGAGTAGGTACGAAT | 2.95 | 5.02 | 4.81 | 2.61 | 5.45 | 3.48 | 1.19 | 2.42
CAAACTTGGTCACGAAAGGTCAAAGTCGAATGAC | 4.71 | 6.15 | 6.2 | 1.4 | 7.01 | 4.07 | 0.947 | 3.11
ATATGTAGGTTAAGGGTCCTTCAGGTTGGTTCGC | 1.37 | 1.03 | 1.09 | 0.575 | 1.59 | 1.15 | 0.749 | 1.01
CCTCGGAGGACAACACGAGGTCAGAGCTGCCAGA | 3.53 | 3.58 | 3.22 | 0.871 | 2.23 | 3.57 | 2.8 | 1.85
CCTATTAGTTGCCCATAAGGGCAACCGAAGCTCG | 1.75 | 0.539 | 0.688 | 0.215 | 0.507 | 1.65 | 1.67 | 0.922

Sequence | PBM binding z-score [1] | PBM binding z-score [2] | PBM binding z-score [3] | PBM binding z-score [4] | PBM binding z-score [5] | PBM binding z-score [6] | PBM binding z-score [7] | PBM binding z-score [8]
CCGAGTAGGTTATGGGGCATTTAGGCAACGGTGA | 0.777 | 0.488 | 0.435 | 0.127 | 0.632 | 0.429 | 0.289 | -0.135
CCTTACGGGTCACTCCAGGTTAGAGCATCGGAGT | 3.08 | 4.43 | 4.37 | 1.55 | 4.07 | 4.81 | 0.277 | 1.18
CCTTACGGGTCACCAGGTTATAGCACGACGAGCG | 3.75 | 5.68 | 5.33 | 0.805 | 6.06 | 3.45 | 0.878 | 1.09
ATACGTAGGTTAAGGGTCATTCAGGTTGGTTCGC | 4.06 | 5.01 | 3.58 | 2.11 | 6.29 | 3.72 | 1.6 | 4.36
ACTATTAATTGACTTAGGGCAACCGATACGACGC | 1 | 0.766 | 0.814 | 0.828 | 0.409 | 0.884 | 1.15 | 1.24
CTCGAAAGGTAGTGCTCAGGTGAGTATACCAAAC | -0.0122 | -0.12 | 0.0951 | -0.0232 | -0.198 | 1.61 | 0.482 | -0.438
CCTATTAGTTGACCATAAGGCCAACCGAAGCTCG | 1.68 | 0.941 | 0.942 | 0.893 | 0.779 | 2 | 1.89 | 1.06
ACTTACGGGTCGACGAGGTTATAGCACGCGTATA | 1.57 | 2.39 | 1.72 | 1.2 | 2.93 | 3.05 | 0.75 | 2.03
CTTACTGGGCCATCAGGTCATTGATATCAACGTT | 2.78 | 2.32 | 2.54 | 0.956 | 1.33 | 3.24 | 3.08 | 1.94
GCTTACGGGTCAAAGGTTATCGCATGAATAGAAT | 3.45 | 7.02 | 5.01 | 2.6 | 9.64 | 3.98 | 0.155 | 1.59
CCTCGGAGGACAACAGAAGGTCAGAGCTGCCAGA | 3.55 | 3.3 | 3.27 | 0.274 | 1.54 | 2.36 | 0.481 | 0.506
TCAGGCAGGTGAAGGTAACTCAGGTACGCAGTCG | 0.705 | 0.13 | -0.00372 | 0.635 | 0.357 | 1.52 | 0.723 | 0.051
CTACCAAGGTGAACAAGGTCGTTGACTACTATTC | 2.28 | 2.17 | 1.67 | 1.6 | 2.34 | 3.49 | 2 | 2.59
CGTCCAAGGTAATAGGAGGTCAGTGAAGACAGAT | 2.88 | 2.11 | 2.21 | 0.17 | 1.8 | 3.94 | 1.27 | 1.2
TTACCAACGTGAGCTGAGGTCGTTGATCCAACTC | 0.839 | 0.0093 | -0.366 | 0.168 | 0.547 | 2.48 | 1.5 | 2.12
TCTTGTAGATCAATAGAGGTAAAGAAAGTGCGCT | -0.162 | 0.0817 | 0.0168 | 0.436 | 0.364 | 1.9 | -0.539 | -0.6
GCTCGGAGGACAAGGTAAGAGCTTTGTCCGTAGA | -0.035 | -0.119 | 0.491 | -0.345 | -0.527 | 0.97 | -0.444 | -0.59
CGAACTAGGTCATTGACAGGACAGGGAATAGTAA | 2.89 | 4.58 | 4.36 | 2.18 | 2.59 | 2.99 | 1.01 | 1.02
TCTGCTAGGCCAGTTGGTCAGCTAACGAGCTGCC | -0.0493 | -0.411 | -0.212 | -0.198 | -0.79 | -0.845 | -1.4 | -1.5
ACTTACGGGTCAACGAGGTTCTAGCACGCGTATA | 3.24 | 5.08 | 4.31 | 2.18 | 5.1 | 3.34 | 0.629 | 2.01
GCTGCTAGGTCAACTGATGGGCAGCTAAAGCTCG | 3 | 4.73 | 5.5 | 1.45 | 2.89 | 2.68 | 0.684 | -0.378
CGTCCAAGGTCAGAGAGGTGAGTGAATGCCGAGT | 3.85 | 4.7 | 5.44 | 3.06 | 3.79 | 3.81 | 2.28 | 2.26
CGTCCAATGTCATAGGAGGTCAGTGAAGACAGAT | 3.62 | 3 | 3.4 | 0.694 | 2.17 | 4.28 | 0.745 | 1.64
TATATTAGTTGATTAGGGCAACCGAAACAGCGGA | 0.779 | 0.789 | 1.19 | 0.252 | 0.43 | 0.944 | 0.495 | 0.982
TCATATAGGAAAAAGGTGAAAGTCGGTGTGGTAA | 1.66 | 0.803 | 0.339 | 1.88 | 1.5 | 1.11 | 0.221 | 0.152
ACCTCTAGGTAAAAGTTCAGTGAATCCCGAGGAT | 2.22 | 1.17 | 1.56 | 0.969 | 1.22 | 0.914 | -0.324 | 1.21
